{"source": "PubChem BioAssay AID1745846", "about": "(National Center for Advancing Translational Sciences (NCATS), 2022)", "note": "Among all 1,400 compounds or so, about 30 (2%) were called active. About 15% were inconclusive and are not listed. Calls follow the shape of the dose curve; as a rule, active = well fitted inhibition curve with a large enough effect; inconclusive = small, poorly fitted or top-dose-only effect; inactive = flat fitted curve, though single readings scatter. What follows is part of a selection rich in actives, with near analogues and random picks from the rest. Entries that show only a call come without a potency. Potency is read from the fitted curve at half-maximal effect."}
{"assay": "Firefly Luciferase Counterscreen for Inhibitors of ATXN expression", "settings": "luminescence; series mostly up to 57.5 µM", "from_the_text": "University of Utah School of Medicine, Salt Lake City, Utah\nSpinocerebellar ataxia type 2 (SCA2) is a multisystem neurodegenerative disease caused by a dominantly acting mutation leading to expansion of a polyQ domain in the ataxin-2 protein (ATXN2). SCA2 patients develop progressive ataxia and later lose function in other neuronal systems. Prominent parkinsonian signs develop in some patients. Like many neurodegenerative disorders, no symptomatic or disease-modifying treatments are known.\nThe primary objective of the proposed research is to identify compounds inhibiting ATXN2 expression and to test them for efficacy in SCA2 mouse models. We have developed a cell-based assay paired with an in vivo mouse model using identical luciferase expression constructs. This approach takes advantage of an ATXN2-luciferase transgene, with the luciferase gene flanked by the upstream and downstream portions of the ATXN2 gene. Here we describe a 5-7 dose quantitative high thoroughput screen (qHTS) for compounds lowering ATXN2 expression. We screened the NIH Molecular Libraries Small Molecule Repository (MLSMR) and NCGC's mechanistically annotated (MIPE) and drug repurposing (NPC) collections of compounds for lowering expression of an ATXN2-luciferase reporter in HEK-293 cells. The assay is a multiplexed cell viability assay to ensure target reduction in the absence of cytotoxicity. Secondary qHTS assays included a CMV-luciferase reporter expressed in HEK-293 cells as well as a biochemical assay using recombinant luciferase to detect inhibitors of the reporter enzyme. Compounds that inhibit ATXN2 expression but is not cytotoxic were selected for confirmatory and secondary screens.\nPROTOCOL TABLE (as described by Inglese J, Shamu CE and Guy RK. 2007)\nSEQUENCE No. (e.g., 1, 2, 3, etc.); […] (e.g., Cells, Incubation, Reagent, etc.); VALUE; DESCRIPTION.\n2; Compounds; 23 nL; Kalypsis pintool (Wako USA) equipped with a 1536-well pin head.\n3; Enzyme; 1 uL; recombinant firefly luciferase (prepared in 50 mM Tris HCl pH7.5, 10 mM MgCl2, 0.05% BSA, 0.01% Tween20) at final concentration of 10 nM. Wells containing buffer only were used as control (set as 100% inhibition when normalizing data).\n4; Incubation; 10 min; room temperature.\n5; Detection; Luminescence; Viewlux plate reader (PerkinElmer).\nNOTES (numbers refer to Sequence numbers above)\n1. Luciferase substrate is added to 1536 well, Greiner white assay plate. Evaporation was prevented by covering assay plates with metal lids containing holes to allow gas diffusion.\n2. Compounds were added in a dose response manner with the final concentrations of 57, 11.4, 2.28, 0.46, 0.091, 0.018, 0.0037 uM. Vehicle-only plates, with DMSO being pin-transferred to columns 5-48, were inserted uniformly at the beginning and the end of each library to monitor and record any shifts in assay performance.\n3. Recombinant firefly luciferase (10 nM final concentration) is added to the assay plate.\n5. End-point luminescence is then measured on the Viewlux (PerkinElmer) imager equipped with a clear emission filter using a 2 sec exposure.\nInglese J, Shamu CE and Guy RK, Reporting data from high throughput screening of small molecule libraries, Nature Chemical Biology, 2007, 3(8): 438-441. doi.org/10.1038/nchembio0807-438."}
{"smiles": "COc1ccc(Cl)cc1C(Nc1cccnc1)c1ccc2cccnc2c1O", "note": "(stereo not drawn)", "Potency": "inactive"}
{"smiles": "O=C(COc1nsnc1N1CCOCC1)N/N=C/c1ccccc1O", "Potency": "inactive"}
{"smiles": "CCOC(=O)c1c(C)sc2c1N(C(=O)CN(CC)CC)c1cc(Cl)ccc1S2", "Potency": "inactive"}
{"smiles": "Cc1nc2c(OCc3cccc(Cl)c3)cccn2c1N(C)Cc1cccs1", "Potency": "inactive"}
{"smiles": "Cc1cccc(C(=O)N/N=C2\\CS(=O)(=O)N(C)c3ccsc32)c1", "Potency": "inactive"}
{"smiles": "COC1CC(C)C(OC)c2cc(O)cc(c2O)NC(=O)C(C)=CC=CC(C)C(OC(N)=O)C(C)=CC(C)C1OC", "note": "(stereo not drawn)", "Potency": "inactive"}
{"smiles": "N#Cc1nc(Cc2cccc3ccccc23)oc1NCc1ccc(F)cc1", "Potency": "inactive"}
{"smiles": "Cn1c(=O)c2c(nc(CN3CCN(Cc4ccccc4)CC3)n2Cc2ccc(Cl)cc2)n(C)c1=O", "Potency": "inactive"}
{"smiles": "Cc1cc(C(=O)N/N=C/c2c(CO)cnc(C)c2O)c2ccccc2n1", "Potency": "inactive"}
{"smiles": "Cc1cccn2c(=O)c(/C=C(\\C#N)C(N)=O)c(N3CCN(c4cccc(Cl)c4)CC3)nc12", "Potency": "inactive"}
{"smiles": "CCc1sc(C(=O)Nc2nc(-c3ccccn3)cs2)cc1C", "Potency": "6.31 µM (active)"}
{"smiles": "CC(C)c1ccc(S(=O)(=O)c2cc3cc(Br)ccc3oc2=O)cc1", "Potency": "inactive"}
{"smiles": "COc1ccc(Nc2c3ccccc3nc3ccccc23)cc1", "Potency": "inactive"}
{"smiles": "Cc1ccc2ccc(C(Nc3ccccn3)c3ccccc3)c(O)c2n1", "note": "(stereo not drawn)", "Potency": "inactive"}
{"smiles": "Cn1c2ccccc2c(=O)c2c(=O)n(C3CCCCC3)c(-c3cccs3)nc21", "Potency": "inactive"}
{"smiles": "CC[C@H]1CN2CCc3cc(OC)c(OC)cc3C2C[C@@H]1C[C@H]1NCCc2cc(OC)c(OC)cc21", "note": "(stereo partly drawn)", "Potency": "inactive"}
{"smiles": "CCCCOc1ccc(CSC(=N)N)cc1Cl", "Potency": "inactive"}
{"smiles": "O=[N+]([O-])c1cc(Cl)c(O)c2ncccc12", "Potency": "inactive"}
{"smiles": "CCn1cc(Cl)c(C(=O)N2N=C(c3ccc4ccccc4c3)CC2c2ccccc2O)n1", "note": "(stereo not drawn)", "Potency": "inactive"}
{"smiles": "Cc1cc(C(=O)N/N=C/c2cc(Br)cc(Br)c2OC(=O)c2cccc(F)c2)n[nH]1", "Potency": "inactive"}
{"smiles": "CNC(=O)c1sc(N2N=C3/C(=C/c4ccccc4)CCCC3C2c2ccccc2)nc1C", "note": "(stereo not drawn)", "Potency": "inactive"}
{"smiles": "CN(c1ccccc1)S(=O)(=O)c1cccc(NC(=O)c2cc(=O)c3ccccc3o2)c1", "Potency": "inactive"}
{"smiles": "CC(=O)Nc1cccc(-c2ccnc3c2CC(C)(C(=O)Nc2ccc(Cl)c(C(F)(F)F)c2)O3)c1", "note": "(stereo not drawn)", "Potency": "inactive"}
{"smiles": "CCCC(=O)N1CCCC(c2cc(C(=O)Nc3ccccc3)no2)C1", "note": "(stereo not drawn)", "Potency": "1.41 µM (active)"}
{"smiles": "CC(OC(=O)c1cc(Br)ccc1O)C(=O)Nc1ccc(S(=O)(=O)N2CCCC2)cc1", "note": "(stereo not drawn)", "Potency": "inactive"}
{"smiles": "NC(c1csc(NC(=O)c2cccc(OC(F)(F)F)c2)n1)c1ccccc1Cl", "note": "(stereo not drawn)", "Potency": "inactive"}
{"smiles": "CN(C)CCNc1ccc(CO)c2sc3ccc(O)cc3c(=O)c12", "Potency": "inactive"}
{"smiles": "COc1cccc(CNc2nc(NCc3ccccc3)nc3ccsc23)c1", "Potency": "inactive"}
{"smiles": "COc1cc(/C=N\\NC(=O)CC#N)ccc1OC/C=C/c1ccccc1", "Potency": "inactive"}
{"smiles": "CCOC(=O)CSc1cccc2cccnc12", "Potency": "inactive"}
{"smiles": "C(=N\\Nc1ccc2nncn2n1)/c1ccccn1", "Potency": "inactive"}
{"smiles": "COc1ccc(-c2cnc3c(NC=O)cc(-c4ccccc4OC)cn23)cc1OC", "Potency": "inactive"}
{"smiles": "COc1ccccc1N(CC(=O)N/N=C/c1c(O)ccc2ccccc12)S(C)(=O)=O", "Potency": "inactive"}
{"smiles": "CC(C)Nc1nc(NCCOc2ccccc2)c2sccc2n1", "Potency": "inactive"}
{"smiles": "COc1ccccc1-c1cc2nc(-c3ccccc3)cc(N3CCN(C(=O)c4ccco4)CC3)n2n1", "Potency": "inactive"}
{"smiles": "CC1(C)Cc2ccccc2C(NNC(=O)c2ccccn2)=N1", "Potency": "inactive"}
{"smiles": "CN(C)CCCN(C(=O)c1ccc(S(=O)(=O)N(C)Cc2ccccc2)cc1)c1nc2cc3c(cc2s1)OCO3", "Potency": "inactive"}
{"smiles": "CSCc1nnc(NC(=O)c2ccc(S(=O)(=O)N3CCCCC3C)cc2)o1", "note": "(stereo not drawn)", "Potency": "inactive"}
{"smiles": "Cn1c(CO)cnc1SCC(=O)c1ccc(Br)cc1", "Potency": "inactive"}
{"smiles": "CC(=O)Nc1cccc(-c2ccnc3c2CC(C)(C(=O)Nc2ccc(Cl)cc2)O3)c1", "note": "(stereo not drawn)", "Potency": "inactive"}
{"smiles": "COC(=O)c1cc(NC(=O)c2cc(-c3ccc(C(F)(F)F)cc3)oc2C(F)(F)F)ccc1N1CCOCC1", "Potency": "inactive"}
{"smiles": "C(=NN1CCCCCC1)c1ccc2ccccc2n1", "Potency": "0.1 µM (active)"}
{"smiles": "N=c1n(CCN2CCCCC2)c2ccccc2n1CC(O)c1ccc(Cl)c(Cl)c1", "note": "(stereo not drawn)", "Potency": "inactive"}
{"smiles": "CN1CCC(NC(=O)c2cc(-c3cccc(Br)c3)nc3ccccc23)CC1", "Potency": "inactive"}
{"smiles": "CC(=O)NC(=C(Cl)Cl)S(=O)(=O)c1ccccc1", "Potency": "inactive"}
{"smiles": "COc1ccc(C(NC(=O)c2cccnc2)c2cc(Cl)c3cccnc3c2O)cc1OC", "note": "(stereo not drawn)", "Potency": "inactive"}
{"smiles": "COc1ccc(NC(=O)c2cc(-c3cc(Cl)ccc3OC)n[nH]2)cc1OC", "Potency": "inactive"}
{"smiles": "COc1ccc(C(=O)NNC(=S)NC(=O)c2ccccc2)cc1", "Potency": "inactive"}
{"smiles": "Cc1cc2oc3ccc(NCCC4CCCN4C)cc3c(=O)c2cc1C", "note": "(stereo not drawn)", "Potency": "6.31 µM (active)"}
{"smiles": "Cc1cccc(NC(=O)c2cc(-c3ccccn3)nc3ccccc23)c1C", "Potency": "inactive"}
{"smiles": "CC(=O)Oc1ccc(N(C(C)=O)S(=O)(=O)c2ccc(Cl)cc2)c2ccccc12", "Potency": "inactive"}
{"smiles": "CC(C)CC(N)c1csc(Nc2ccc(C(=O)N(C)Cc3ccccc3)cn2)n1", "note": "(stereo not drawn)", "Potency": "inactive"}
{"smiles": "COc1ccc(C(=O)Nn2c(SCC(=O)c3ccccc3)nc3ccccc3c2=O)cc1", "Potency": "7.08 µM (active)"}
{"smiles": "Cc1cc(C)nc(N/N=C2/CCCC/C2=C\\c2ccccc2)n1", "Potency": "inactive"}
{"smiles": "CN1CCC(N(C)S(=O)(=O)c2ccc(NC(=O)COc3ccc(Br)cc3Cl)cc2)CC1", "Potency": "inactive"}
{"smiles": "S=C(NCc1cccnc1)Nc1ccc(Oc2ccc(Cl)cc2)cc1", "Potency": "inactive"}
{"smiles": "O=C(Nc1ccc(N2CCN(C(=O)c3cccs3)CC2)c(Cl)c1)c1cccnc1", "Potency": "inactive"}
{"smiles": "O=C(Nc1ccc(OC(F)(F)F)cc1)N1CCN(c2ccnc3cc(Cl)ccc23)CC1", "Potency": "inactive"}
{"smiles": "COc1ccccc1/C=C/CN1CCCC(CO)(Cc2cccc(Cl)c2)C1", "note": "(stereo not drawn)", "Potency": "inactive"}
{"smiles": "S=C(Nc1cc(Cl)ccc1Oc1ccccc1)N1CCN(c2ccccn2)CC1", "Potency": "inactive"}
{"smiles": "Cc1ccc(C(NC(=O)C2CCN(Cc3ccc(Cl)c(Cl)c3)CC2)c2ccccn2)cc1", "note": "(stereo not drawn)", "Potency": "inactive"}
{"smiles": "COC(=O)Cc1ccc(NC(=S)N2CCN(c3cc(Cl)ccc3C)CC2)cc1", "Potency": "inactive"}
{"smiles": "O=[N+]([O-])c1c(Nc2ccccn2)cc(Cl)c2nonc12", "Potency": "inactive"}
{"smiles": "COc1ccccc1-c1cc(NC=O)c2ncc(-c3ccc(F)cc3)n2c1", "Potency": "inactive"}
{"smiles": "COc1ccc(Cc2[nH]n3c(=O)cc(C(C)C)nc3c2-c2ccccc2)cc1", "Potency": "inactive"}
{"smiles": "Cc1nc2ccccc2n1/N=C/c1ccc([N+](=O)[O-])o1", "Potency": "inactive"}
{"smiles": "CC1(C(=O)NCc2ccccc2Br)CCN1C(=O)Cc1ccc(-c2ccccc2)cc1", "note": "(stereo not drawn)", "Potency": "inactive"}
{"smiles": "COc1ccccc1NC(=O)CSc1n[nH]c(-c2ccccn2)n1", "Potency": "inactive"}
